Records with an inconclusive call do not appear. The source made the active and inactive calls. The calls were made as follows: active = hit-call score of the fitted dose curve at least 0.9, where 1 is the maximum; inconclusive = response in the unintended direction; inactive = score below 0.9.
Tests used:
[1] = Tanguay_ZF_120hpf_MORT_legacy: (Legacy) Oregon State University Tanguay Lab 120 Hour Post-fertilization zebrafish Assay for Mortality (AID 2283633)
In short: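 Dechorionated Tropical 5D wild-type zebrafish embryos, one per well from 6 hpf, were statically exposed at 28C in the dark until 120 hpf (0.64% DMSO final). Mortality was scored as present/absent by brightfield microscopy, fitted positively versus DMSO.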

[2] = Tanguay_ZF_120hpf_YSE_legacy: (Legacy) Oregon State University Tanguay Lab 120 Hour Post-fertilization zebrafish Assay for Yolk Sac Edema (AID 2283634)
In short: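 Tropical 5D wild-type embryos, dechorionated with pronase at 4 hpf, were exposed singly from 6 hpf to 120 hpf under static, sealed, dark conditions at 28C with 0.64% DMSO final. Yolk sac edema was scored present/absent by brightfield microscopy.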

[3] = Tanguay_ZF_120hpf_AXIS_legacy: (Legacy) Oregon State University Tanguay Lab 120 Hour Post-fertilization zebrafish Assay for Body Axis Malformation (AID 2283635)
In short: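 Tropical 5D wild-type zebrafish embryos, dechorionated with pronase at 4 hpf, were placed singly in wells at 6 hpf and exposed statically to test chemical (0.64% DMSO final) at 28C until 120 hpf, then scored by brightfield for body axis defects.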

[4] = Tanguay_ZF_120hpf_EYE_legacy: (Legacy) Oregon State University Tanguay Lab 120 Hour Post-fertilization zebrafish Assay for Eye Malformation (AID 2283636);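 also: binary presence or absence of eye malformation scored by brightfield in 120 hpf larvae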
In short: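 5D wild-type embryos, pronase-dechorionated at 4 hpf; static exposure 6–120 hpf, 28C, dark; DMSO 0.64% final; 5uM trimethyltin chloride positive control. Binary eye-defect scoring at 120 hpf; dead embryos not scored.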

[5] = Tanguay_ZF_120hpf_SNOU_legacy: (Legacy) Oregon State University Tanguay Lab 120 Hour Post-fertilization zebrafish Assay for Snout Malformation (AID 2283637)
In short: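 Binary brightfield scoring of snout malformation at 120 hpf. Dechorionated 5D wild-type embryos, one per well, static exposure from 6 hpf at 28C, sealed and dark; final DMSO 0.64% (vol/vol), DMSO as baseline; 5uM trimethyltin chloride positive control.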

[6] = Tanguay_ZF_120hpf_JAW_legacy: (Legacy) Oregon State University Tanguay Lab 120 Hour Post-fertilization zebrafish Assay for Jaw Malformation (AID 2283638)
In short: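 Tropical 5D wild-type embryos, dechorionated with pronase at 4 hpf, were placed singly per well at 6 hpf and statically exposed at 28C until 120 hpf (0.64% DMSO final). Jaw malformation scored as present/absent by brightfield microscopy at 120 hpf, analyzed relative to DMSO.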

[7] = Tanguay_ZF_120hpf_OTIC_legacy: (Legacy) Oregon State University Tanguay Lab 120 Hour Post-fertilization zebrafish Assay for Otic Vesicle Malformation (AID 2283639)
In short: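 Brightfield scoring at 120 hpf, binary present/absent; DMSO negative control, 5uM trimethyltin chloride positive control. Static exposure at 28C, final DMSO 0.64% (vol/vol). Dead embryos not scored for malformation.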

[8] = Tanguay_ZF_120hpf_PE_legacy: (Legacy) Oregon State University Tanguay Lab 120 Hour Post-fertilization zebrafish Assay for Pericardial Edema (AID 2283640)
In short: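 Tropical 5D wild-type zebrafish embryos were exposed statically to 120 hpf at 28C, sealed and foil-covered, in 0.64% DMSO final. Pericardial edema was scored present/absent by brightfield microscopy; dead embryos were not scored.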

[9] = Tanguay_ZF_120hpf_BRAI_legacy: (Legacy) Oregon State University Tanguay Lab 120 Hour Post-fertilization zebrafish Assay for Brain Malformation (AID 2283641)
In short: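 Tropical 5D wild-type zebrafish embryos were exposed statically in sealed, foil-covered plates at 28C until 120 hpf, with 0.64% (vol/vol) final DMSO. Brain malformation was scored present/absent by brightfield microscopy, relative to DMSO baseline.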

[10] = Tanguay_ZF_120hpf_SOMI_legacy: (Legacy) Oregon State University Tanguay Lab 120 Hour Post-fertilization zebrafish Assay for Somite Malformation (AID 2283647)
In short: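 Tropical 5D wild-type zebrafish embryos, dechorionated with pronase at 4 hpf, were placed singly at 6 hpf and statically exposed until 120 hpf at 28C in 0.64% DMSO. Somite malformation was scored present/absent by brightfield microscopy versus DMSO.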

[11] = Tanguay_ZF_120hpf_PFIN_legacy: (Legacy) Oregon State University Tanguay Lab 120 Hour Post-fertilization zebrafish Assay for Pectoral Fin Malformation (AID 2283648);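 also: each larva judged yes or no for fin defect by brightfield with dead larvae skipped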
In short: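 Binary pectoral fin malformation call at 120 hpf by brightfield microscopy; 5D wild-type zebrafish, chorion removed at 4 hpf, one embryo per well from 6 hpf, static exposure at 28C; DMSO (0.64% final) as baseline.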

[12] = Tanguay_ZF_120hpf_CFIN_legacy: (Legacy) Oregon State University Tanguay Lab 120 Hour Post-fertilization zebrafish Assay for Caudal Fin Malformation (AID 2283649)
In short: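 Tropical 5D wild-type embryos, dechorionated with pronase at 4 hpf, were placed singly in wells at 6 hpf and statically exposed to compound at 28C until 120 hpf (0.64% DMSO). Caudal fin malformation was scored present/absent by brightfield microscopy.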

Measured: outcome

OC[C@H]1O[C@@](CO)(O[C@H]2O[C@H](CO)[C@@H](O)[C@H](O)[C@H]2O)[C@@H](O)[C@@H]1O
not listed: [12]
inactive: all other assays above

CCCC(CCC)C(=O)O
not listed: [9] | [10]
inactive: all other assays above

C=CCc1cc(S(=O)(=O)c2ccc(O)c(CC=C)c2)ccc1O
not listed: [12]
inactive: all other assays above

Cc1nccn1-c1ccc(Sc2cccc(C3(C(N)=O)CCOCC3)c2)cc1
not listed: [3] | [9] | [12]
inactive: all other assays above

CC[C@H](C)C(=O)O[C@H]1C[C@H](O)C=C2C=C[C@H](C)[C@H](CC[C@@H](O)C[C@@H](O)CC(=O)O)[C@H]21
not listed: [1] | [9] | [12]
inactive: all other assays above

CC(C)C(=O)Nc1ccc([N+](=O)[O-])c(C(F)(F)F)c1
not listed: [9] | [12]
inactive: all other assays above

O=c1[nH]cnc2c1ncn2[C@H]1CC[C@@H](CO)O1
not listed: [9] | [12]
inactive: all other assays above

OCCNCCO
not listed: [9] | [12]
inactive: all other assays above

OCC(CO)(CO)CO
not listed: [5] | [6] | [9]
inactive: all other assays above

O=C(O)c1cccc(C(=O)O)c1
not listed: [9]
inactive: all other assays above

O=S(=O)(O)c1ccc(N=Nc2c(O)ccc3cc(S(=O)(=O)O)ccc23)cc1
not listed: [6] | [12]
inactive: all other assays above

CNC(C)=O
inactive: [1] | [3] | [5] | [6] | [8] | [11]

Reference: PubChem BioAssay (EPA / NIEHS)
